Screening data as filed in PubChem BioAssay.
DAX1 StAR inh – inhibitors of DAX1 repression of SF-1 activated StAR promoter | HEK293T StAR-luciferase reporter, SF-1/DAX-1 repression relief | inhibition, % at 6.8 µM | 370,000 compounds, 1.1% hits | AID 652010;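 active = inhibition above the mean over all tested compounds plus 3 SD, cut at about 3.6% in these data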;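 also: 0% = DAX-1 cells with DMSO and 100% = cells lacking DAX-1 with DMSO; higher inhibition means more luminescence from relief of DAX-1 repression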
hgDAF12 agonist – agonists of H. glycines DAF-12 nuclear receptor; 370,000 compounds, 1.8% hits; HEK293 GAL4-hgDAF12 UAS-luciferase reporter, agonist luminescence; normalized to butyrate control; activation, % at 6.8 µM;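 active = activation above a cutoff set at the mean of all screened compounds plus 3 SD, cut at about 10% in these data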;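 also: 0% = DMSO wells and 100% = sodium butyrate wells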
esBAF inh – inhibitors of esBAF chromatin remodeling in mouse ES cells. Bmi1-luciferase knock-in reporter, 24 h; 100% = twice the neutral-well signal. reporter increase, % at 12.5 µM. 350,000 compounds, 2% hits; in the data active = activation above about 40%; inconclusive = no clear call, values can overlap the other calls;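 also: 0% = median of the plate's neutral control wells and 100% = double that signal; a rise in the Bmi1 reporter signal indicates esBAF inhibition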
Wnt bcat act – activates Wnt/beta-catenin signaling in a reporter cell assay; activation, % at 9.35 µM; activator, plate reader; AID 743398; 300,000 compounds, 1.2% hits; in the data active = activation above about 30%, passing the limit was not always enough; inconclusive = no clear call, values can overlap the other calls;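 also: 0% = neutral control wells and 100% = positive control wells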
ssDAF12 agonist – activates DAF-12 receptor from parasite S. stercoralis. activation, % at 6.8 µM. 370,000 compounds, 1% hits. HEK293 ssDAF-12/GRIP1 lit1-tk-luc reporter, luminescence; % of 3 µM dafachronic acid response;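 active = activation above the mean over all tested compounds plus 3 SD, cut at about 0.9% in these data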;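 also: 0% = DMSO-only wells and 100% = 3 µM delta7-dafachronic acid wells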
hcDAF-12 act – activators of H. contortus DAF-12 nuclear receptor. HEK293 hcDAF-12 lit1-tk-luc reporter, luminescence; 0% DMSO, 100% Δ7-dafachronic acid. activation, % at 6.8 µM. 370,000 compounds, 1.4% hits;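 active = activation above the mean of all tested compounds plus 3 SD, cut at about 5.5% in these data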;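 also: 100% = response to 3 µM Δ7-dafachronic acid high control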
Numbers without * were called inactive. Compounds with a hit are over-represented: about 4.2% of the library has one in this group of screens.

`CO[C@H]1CN(C)C(=O)c2ccc(NS(C)(=O)=O)cc2OC[C@@H](C)N(CC2CCCCC2)C[C@H]1C` gave esBAF inh -2.
Screening CNC(=O)C[C@@H]1CC[C@H]2[C@H](COc3ccc(NC(=O)NC(C)C)cc3C(=O)N2C)O1 returned esBAF inh 1.
For N#C/C(=C/c1ccc(O)c(O)c1)c1nc2ccccc2[nH]1 the results were DAX1 StAR inh 1, hgDAF12 agonist 1, esBAF inh 57*, Wnt bcat act 4, ssDAF12 agonist -1 and hcDAF-12 act 0.
Screening Cc1noc(C)c1S(=O)(=O)N(C)C[C@H]1OCCCC[C@H](C)Oc2ccc(NC(=O)Cc3ccccc3)cc2C(=O)N([C@@H](C)CO)C[C@H]1C returned esBAF inh 1.
C[C@@H]1CN([C@H](C)CO)C(=O)c2cc(-c3ccc(F)cc3)cnc2O[C@H]1CN(C)C(=O)Nc1ccc(F)cc1 was read as esBAF inh 4.
`O=C(Nc1cccc(Cl)c1Cl)c1csc([C@@H]2O[C@H](CO)[C@@H](O)[C@H]2O)n1` gave DAX1 StAR inh 2, hgDAF12 agonist 7, esBAF inh 50*, Wnt bcat act 19, ssDAF12 agonist -1 and hcDAF-12 act 0.
For CCN(CC)CCCC(C)Nc1nccc2cccc(Cl)c12 (stereo unspecified) the results were DAX1 StAR inh 1, hgDAF12 agonist 1, esBAF inh -2, Wnt bcat act -3, ssDAF12 agonist -1 and hcDAF-12 act 1.
For C[C@H](CO)N1C[C@H](C)[C@@H](CN(C)C(=O)C2CCC2)Oc2ncc(-c3cccc(F)c3)cc2C1=O the results were esBAF inh 0.
For COCCCNC(=S)Nc1ccc(C)cc1 the results were DAX1 StAR inh 0, hgDAF12 agonist 0, esBAF inh -4, Wnt bcat act 0, ssDAF12 agonist -1 and hcDAF-12 act -1.
Cc1cc(C(=O)COC(=O)c2ccc(N)c([N+](=O)[O-])c2)c(C)n1Cc1ccc2c(c1)OCO2 was read as DAX1 StAR inh 0, hgDAF12 agonist -1, esBAF inh 89*, Wnt bcat act 37*, ssDAF12 agonist -1 and hcDAF-12 act 1.
COCCCNC(=O)C(=O)Nc1ccc2c(c1)N(S(=O)(=O)c1cccs1)CCC2 was read as DAX1 StAR inh 4.2*, hgDAF12 agonist -4, esBAF inh -1, Wnt bcat act -11, ssDAF12 agonist 0 and hcDAF-12 act -1.
`C[C@@H]1CN([C@@H](C)CO)C(=O)c2cc(NC(=O)Nc3cccc4ccccc34)ccc2O[C@H]1CN(C)C(=O)Nc1ccc(F)cc1` gave esBAF inh 1.
Brc1ccc(-c2csc(-c3ccncc3)n2)cc1 was read as DAX1 StAR inh 0, hgDAF12 agonist 7, Wnt bcat act 55*, ssDAF12 agonist -1 and hcDAF-12 act 0.
For CC(C)(C)c1ccc(C(=O)NCCN2CCCC2)cc1 the results were DAX1 StAR inh 0, hgDAF12 agonist 2, esBAF inh 1, Wnt bcat act -6, ssDAF12 agonist 1.1* and hcDAF-12 act 1.
Cc1ccc2nc(NC(=O)c3ccc(N4C(=O)CCC4=O)cc3)sc2c1 was read as DAX1 StAR inh 1, hgDAF12 agonist 5, Wnt bcat act 7, ssDAF12 agonist 0 and hcDAF-12 act 5.9*.
C[C@@H]1CCCCO[C@H](CN(C)C(=O)c2ccccc2)[C@H](C)CN([C@@H](C)CO)C(=O)c2cc(NS(=O)(=O)c3ccc(F)cc3)ccc2O1 was read as esBAF inh 10.
`O=C(N/N=C/c1cc(Br)c(Br)o1)c1ccc2c(c1)OCCO2` gave DAX1 StAR inh 0, hgDAF12 agonist 8, esBAF inh 58*, Wnt bcat act 37*, ssDAF12 agonist -1 and hcDAF-12 act 1.
For CCOC(=O)CON1C(=O)C(C)(C)N(OCC(=O)OCC)C(=O)C1(C)C the results were DAX1 StAR inh 1, hgDAF12 agonist -1, esBAF inh -7, ssDAF12 agonist 1.0* and hcDAF-12 act 0.
`Cc1ccc(-c2csc(-c3ccncc3)n2)cc1` gave DAX1 StAR inh 0, hgDAF12 agonist 11*, Wnt bcat act 11, ssDAF12 agonist -1 and hcDAF-12 act 4.
For COc1ccc(S(=O)(=O)N(C)C[C@@H]2Oc3c(NC(=O)C4CCCCC4)cccc3C(=O)N([C@@H](C)CO)C[C@@H]2C)cc1 the results were esBAF inh -4.
`C[C@@H]1CN([C@H](C)CO)S(=O)(=O)c2ccc(C#C[C@@H](C)O)cc2O[C@@H]1CN(C)C(=O)C1CC1` gave esBAF inh -8.
COc1ccc(Cn2cc(CN3CC(N4CCN(CCO)CC4)CS3(=O)=O)nn2)cc1 (stereo unspecified) was read as DAX1 StAR inh 1, hgDAF12 agonist 0, Wnt bcat act -2, ssDAF12 agonist -1 and hcDAF-12 act -1.
Screening COc1ccc(C(=O)c2sc(Nc3ccccc3)nc2C)cc1 returned DAX1 StAR inh 0, hgDAF12 agonist 7, esBAF inh 15, Wnt bcat act 1, ssDAF12 agonist -1 and hcDAF-12 act -1.
For COCC(=O)Nc1ccc2c(c1)C(=O)N(C)C[C@@H](OC)[C@H](C)CN(C(C)=O)[C@H](C)CO2 the results were esBAF inh -1.
For Cc1cc(C)c(C#N)c(SCc2ccc(F)cc2)n1 the results were DAX1 StAR inh 0, hgDAF12 agonist -4, Wnt bcat act -2, ssDAF12 agonist -1 and hcDAF-12 act 0.
Screening COc1ccc(CN(C)C[C@H]2Oc3ccc(NC(=O)Nc4ccc5c(c4)OCO5)cc3C(=O)N([C@@H](C)CO)C[C@H]2C)cc1 returned esBAF inh -2.
For O=C(NCc1cc(F)ccc1F)C1CCC(=O)N(C2CCCCCC2)C1 (stereo unspecified) the results were DAX1 StAR inh 1, hgDAF12 agonist 8, esBAF inh 48*, Wnt bcat act 11, ssDAF12 agonist 0 and hcDAF-12 act 0.
`C[C@@H]1CN([C@H](C)CO)C(=O)c2cc(NS(=O)(=O)c3cn(C)cn3)ccc2O[C@H]1CN(C)Cc1ccc(C(=O)O)cc1` gave esBAF inh 3.
Screening O=C(O)C1CCCCC1C(=O)N1CCCC1 (stereo unspecified) returned DAX1 StAR inh 1, hgDAF12 agonist 2, Wnt bcat act -9, ssDAF12 agonist 1.5* and hcDAF-12 act 0.
Screening Cc1nc(NC(=O)c2ccc(F)cc2)nc2cc3c(cc12)OCO3 returned DAX1 StAR inh 1, hgDAF12 agonist 2, esBAF inh 10, ssDAF12 agonist -2 and hcDAF-12 act -1.
Cc1c(CBr)[n+](=O)c2c(n1[O-])C(Br)CCC2Br (stereo unspecified) was read as DAX1 StAR inh -1, hgDAF12 agonist -1, Wnt bcat act 0, ssDAF12 agonist 1.4* and hcDAF-12 act 2.
